Inconclusive results are not listed. Calls of active or inactive are those of the source. Rule for the calls, unless noted: active = hit-call score of the fitted dose curve at least 0.9, where 1 is the maximum; inactive = score below 0.9.
Assays:
[1] = target: Paired box protein Pax-6 (Homo sapiens) (UniProt P26367); experiment: ATG_Pax6_CIS: Attagene CIS-FACTORIAL HepG2 Assay for human Paired Box 6 (PAX6) (AID 2282956); settings: HepG2 CIS-FACTORIAL PAX6 reporter transcription, RNA readout; actives raise or lower the signal
Outline: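 HepG2 cells transiently transfected with multiplexed cis-promoter reporter units (endogenous TF activity) were dosed for 24 h. Reporter mRNA was quantified by RT-PCR, 6-FAM labeling, HpaI digestion and capillary electrophoresis; bidirectional fitting versus DMSO baseline.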

[2] = ATG_PXRE_CIS: Attagene CIS-FACTORIAL HepG2 Assay for human Pregnane X Receptor Element (PXRE) (AID 2282957); settings: HepG2 Attagene CIS-FACTORIAL PXRE reporter, mRNA; actives raise or lower the signal
Outline: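 HepG2 cells transiently transfected with cis-element-driven multiplexed reporter units; after 24 h chemical exposure, reporter mRNA measured by RT-PCR, 6-FAM labelling, HpaI digestion and capillary electrophoresis. Bidirectional fitting relative to DMSO.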

[3] = ATG_PPRE_CIS: Attagene CIS-FACTORIAL HepG2 Assay for human Peroxisome Proliferator-activated Response Element (PPRE) (AID 2282958); settings: HepG2 PPRE cis-element reporter, Attagene transcription factor profiling; actives raise or lower the signal
Outline: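 HepG2 cells are transiently transfected with multiplexed cis-promoter reporter units to report endogenous PPAR activity. After 24 h dosing, reporter mRNA is read by RT-PCR and capillary electrophoresis. Fitting is bidirectional against DMSO.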

[4] = ATG_RORE_CIS: Attagene CIS-FACTORIAL HepG2 Assay for human RAR-related Orphan Receptor Element (RORE) (AID 2282959); settings: HepG2 Attagene cis-factorial RORE reporter, mRNA; actives raise or lower the signal
Outline: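 HepG2 cells carrying transiently transfected cis-regulated reporter units; RORE-driven reporter mRNA quantified 24 h post-dosing by RT-PCR, 6-FAM primer extension, HpaI digestion and capillary electrophoresis. Bidirectional fit versus DMSO.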

[5] = ATG_Sox_CIS: Attagene CIS-FACTORIAL HepG2 Assay for human SRY-box transcription factor (SOX) (AID 2282960); settings: HepG2 Attagene cis-factorial SOX reporter, mRNA; actives raise or lower the signal
Outline: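 HepG2 cells transiently transfected with multiple cis-regulated reporter units, then dosed for 24 h. Reporter mRNA quantified by RT-PCR, fluorescent labelling, HpaI digestion and capillary electrophoresis; bidirectional fit versus DMSO.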

[6] = target: Transcription factor Sp1 (Homo sapiens) (UniProt P08047); experiment: ATG_Sp1_CIS: Attagene CIS-FACTORIAL HepG2 Assay for human Specificity Protein 1 (Sp1) (AID 2282961); settings: HepG2 Sp1 cis-reporter transcription, actives raise or lower the signal
Outline: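 HepG2 cells transiently transfected with multiplexed cis-regulated reporter constructs, chemical exposure 24 h. Reporter mRNA quantified by RT-PCR with capillary electrophoresis; bidirectional fit relative to DMSO.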

[7] = ATG_SREBP_CIS: Attagene CIS-FACTORIAL HepG2 Assay for human Sterol Regulatory Element Binding (SREBP) (AID 2282962); settings: HepG2 Attagene cis-factorial SREBP reporter, mRNA; actives raise or lower the signal
Outline: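 HepG2 cells transiently transfected with multiplexed cis-element reporter units report endogenous transcription factor activity. After 24 h of chemical exposure, reporter mRNA was quantified by RT-PCR, 6-FAM labelling, HpaI digestion and capillary electrophoresis; bidirectional fits used DMSO as baseline.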

[8] = target: Signal transducer and activator of transcription 3 (Homo sapiens) (UniProt P40763); experiment: ATG_STAT3_CIS: Attagene CIS-FACTORIAL HepG2 Assay for human Signal Transducer and Activator of Transcription 3 (STAT3) (AID 2282963); settings: HepG2, Attagene cis-factorial STAT3 reporter transcription; actives raise or lower the signal
Outline: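 HepG2 cells transiently transfected with multiple cis-element-driven reporter units report endogenous transcription factor activity. After 24 h compound exposure, reporter mRNA is measured by RT-PCR, 6-FAM labelling, HpaI digestion and capillary electrophoresis. Fitted bidirectionally versus DMSO.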

[9] = ATG_TA_CIS: Attagene CIS-FACTORIAL HepG2 Assay for human TA Basal Promoter (AID 2282964); settings: HepG2 Attagene CIS-factorial TA basal promoter reporter; actives raise or lower the signal
Outline: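 Fluorescence from labelled RT-PCR reporter fragments, separated by capillary electrophoresis, gives the signal. Cells: HepG2 transiently carrying multiple reporter units, 24 h chemical dosing. Gain or loss relative to DMSO.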

[10] = ATG_TCF_b_cat_CIS: Attagene CIS-FACTORIAL HepG2 Assay for human T-Cell-Factor with beta-catenin (TCF/b-cat) (AID 2282965); settings: HepG2 TCF/beta-catenin cis-reporter transcription, actives raise or lower the signal
Outline: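 HepG2 cells transiently transfected with cis-promoter-driven multiplexed reporter units; reporter mRNA measured 24 h after dosing by RT-PCR, FAM labelling, HpaI digestion and capillary electrophoresis. Bidirectional fitting relative to DMSO baseline.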

[11] = ATG_TAL_CIS: Attagene CIS-FACTORIAL HepG2 Assay for human TAL Basal Promoter (AID 2282966); settings: HepG2 Attagene cis-factorial TAL promoter reporter; actives raise or lower the signal;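 note: background control endpoint measuring basal TAL promoter reporter mRNA not a specific factor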
Outline: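 HepG2 cells transiently transfected with multiplexed cis-promoter reporter units, dosed 24 h. Reporter mRNA quantified by RT-PCR, 6-FAM labelling, HpaI digestion and capillary electrophoresis; TAL basal promoter serves as background control, fitted bidirectionally versus DMSO.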

[12] = ATG_TGFb_CIS: Attagene CIS-FACTORIAL HepG2 Assay for human Transforming Growth Factor (TGF) (AID 2282967); settings: HepG2 Attagene CIS TGFb reporter, mRNA transcription; actives raise or lower the signal
Outline: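 Bidirectional fitting relative to DMSO gave the endpoint. Underlying data: reporter mRNA from HepG2 cells carrying transiently transfected cis-regulated reporter constructs, harvested 24 h after dosing and analyzed by RT-PCR and capillary electrophoresis.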

[13] = target: X-box-binding protein 1 (Homo sapiens) (UniProt P17861); experiment: ATG_Xbp1_CIS: Attagene CIS-FACTORIAL HepG2 Assay for human X-box Binding Protein 1 (XBP1) (AID 2282972); settings: HepG2 XBP1 cis-element reporter, Attagene multiplex; actives raise or lower the signal
Outline: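 HepG2 cells transiently transfected with cis-regulated multiple reporter transcription units; endogenous transcription factor activity measured 24 hours after chemical dosing. Reporter mRNA quantified by RT-PCR, 6-FAM primer extension, HpaI digestion and capillary electrophoresis; bidirectional fitting versus DMSO.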

[14] = ATG_M_19_TRANS: Attagene TRANS-FACTORIAL HepG2 Assay for M19 Transcription Factor (Internal Marker) (AID 2282974; active = hit-call score of the fitted dose curve at least 0.9, where 1 is the maximum); settings: HepG2 Attagene TRANS-FACTORIAL M19 internal marker reporter
Outline: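 HepG2 transiently transfected with GAL4-UAS multiplex reporter constructs, exposed 24 h; reporter RNA quantified by RT-PCR, 6-FAM labeling, HpaI digestion and capillary electrophoresis; internal background marker fitted upward versus DMSO.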

[15] = ATG_GAL4_TRANS: Attagene TRANS-FACTORIAL HepG2 Assay for GAL4 (Internal Marker) (AID 2282976; active = hit-call score of the fitted dose curve at least 0.9, where 1 is the maximum); settings: HepG2 Attagene TRANS GAL4 internal marker reporter
Outline: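 Background-control readout: GAL4-UAS reporter transcript in transiently transfected HepG2 cells after 24 h compound exposure. Measured by RT-PCR, 6-FAM primer extension, HpaI digest and capillary electrophoresis; gain-of-signal fit versus DMSO.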

[16] = ATG_VDRE_CIS: Attagene CIS-FACTORIAL HepG2 Assay for human Vitamin D Receptor Element (VDRE) (AID 2282968); settings: HepG2 VDRE cis-reporter transcription, actives raise or lower the signal
Outline: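 Transiently transfected HepG2 cells carrying cis-regulated reporter transcription units were exposed for 24 h. Reporter mRNA was measured by RT-PCR with fluorescent labelling and capillary electrophoresis, and fitted in both directions against DMSO.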

[17] = target: Nuclear receptor subfamily 1 group I member 3 (Homo sapiens) (UniProt Q14994); experiment: ATG_CAR_TRANS: Attagene TRANS-FACTORIAL HepG2 Assay for human Constitutive Androstane Receptor (CAR) (AID 2282969; active = hit-call score of the fitted dose curve at least 0.9, where 1 is the maximum;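 note: activators raise reporter mRNA above DMSO so AC50 marks induction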); settings: HepG2 Attagene TRANS-FACTORIAL CAR reporter
Outline: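 HepG2 cells transiently transfected with GAL4-UAS reporter units; TRANS format reads activity of exogenous chimeric NR-Gal4 protein. After 24 h dosing, reporter mRNA quantified by RT-PCR, 6-FAM labelling and capillary electrophoresis; gain of signal fitted against DMSO.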

[18] = target: Steroid hormone receptor ERR1 (Homo sapiens) (UniProt P11474); experiment: ATG_ERRa_TRANS: Attagene TRANS-FACTORIAL HepG2 Assay for human Estrogen-Related Receptor alpha (ERRa) (AID 2282971; active = hit-call score of the fitted dose curve at least 0.9, where 1 is the maximum); settings: HepG2 Attagene TRANS reporter, ERRa transactivation
Outline: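 HepG2 cells transiently transfected with GAL4-UAS reporter units and chimeric NR-Gal4 constructs; after 24 hour compound incubation, reporter mRNA quantified by RT-PCR, fluorescent labelling and capillary electrophoresis, gain of signal versus DMSO.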

[19] = target: Estrogen-related receptor gamma (Homo sapiens) (UniProt P62508); experiment: ATG_ERRg_TRANS: Attagene TRANS-FACTORIAL HepG2 Assay for human Estrogen-Related Receptor gamma (ERRg) (AID 2282977; active = hit-call score of the fitted dose curve at least 0.9, where 1 is the maximum;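 note: hits increase reporter signal over DMSO so potencies reflect activators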); settings: HepG2 Attagene TRANS reporter, ERRg transactivation
Outline: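 Transfect HepG2 with multiple GAL4-UAS reporter transcription units; dose chemicals 24 h; isolate RNA, reverse-transcribe with oligo(dT), PCR-amplify, label with 6-FAM, digest with HpaI; size fragments by capillary electrophoresis. DMSO serves as negative control.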

Measured: AC50

Nuclear receptor subfamily 1 group I member 3 (Homo sapiens), sequence (Q14994 whole entry, looked up, the tested form may be a part): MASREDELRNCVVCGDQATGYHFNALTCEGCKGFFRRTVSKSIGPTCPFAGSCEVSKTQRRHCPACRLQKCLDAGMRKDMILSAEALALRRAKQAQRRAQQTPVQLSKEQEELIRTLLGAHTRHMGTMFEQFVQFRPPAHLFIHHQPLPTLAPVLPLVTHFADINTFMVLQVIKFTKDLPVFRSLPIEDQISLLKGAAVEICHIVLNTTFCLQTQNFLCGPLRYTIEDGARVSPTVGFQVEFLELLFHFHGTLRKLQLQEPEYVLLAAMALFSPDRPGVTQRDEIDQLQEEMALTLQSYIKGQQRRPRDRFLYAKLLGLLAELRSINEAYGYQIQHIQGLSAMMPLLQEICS
X-box-binding protein 1 (Homo sapiens), sequence (P17861 whole entry, looked up): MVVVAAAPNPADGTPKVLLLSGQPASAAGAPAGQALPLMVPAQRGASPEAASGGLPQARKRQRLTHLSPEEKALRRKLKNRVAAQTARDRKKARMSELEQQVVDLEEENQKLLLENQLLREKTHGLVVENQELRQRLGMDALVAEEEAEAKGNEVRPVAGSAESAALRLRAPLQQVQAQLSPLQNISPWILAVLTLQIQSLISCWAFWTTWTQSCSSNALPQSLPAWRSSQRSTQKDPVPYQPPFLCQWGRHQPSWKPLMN
Transcription factor Sp1 (Homo sapiens), sequence (P08047 whole entry, looked up): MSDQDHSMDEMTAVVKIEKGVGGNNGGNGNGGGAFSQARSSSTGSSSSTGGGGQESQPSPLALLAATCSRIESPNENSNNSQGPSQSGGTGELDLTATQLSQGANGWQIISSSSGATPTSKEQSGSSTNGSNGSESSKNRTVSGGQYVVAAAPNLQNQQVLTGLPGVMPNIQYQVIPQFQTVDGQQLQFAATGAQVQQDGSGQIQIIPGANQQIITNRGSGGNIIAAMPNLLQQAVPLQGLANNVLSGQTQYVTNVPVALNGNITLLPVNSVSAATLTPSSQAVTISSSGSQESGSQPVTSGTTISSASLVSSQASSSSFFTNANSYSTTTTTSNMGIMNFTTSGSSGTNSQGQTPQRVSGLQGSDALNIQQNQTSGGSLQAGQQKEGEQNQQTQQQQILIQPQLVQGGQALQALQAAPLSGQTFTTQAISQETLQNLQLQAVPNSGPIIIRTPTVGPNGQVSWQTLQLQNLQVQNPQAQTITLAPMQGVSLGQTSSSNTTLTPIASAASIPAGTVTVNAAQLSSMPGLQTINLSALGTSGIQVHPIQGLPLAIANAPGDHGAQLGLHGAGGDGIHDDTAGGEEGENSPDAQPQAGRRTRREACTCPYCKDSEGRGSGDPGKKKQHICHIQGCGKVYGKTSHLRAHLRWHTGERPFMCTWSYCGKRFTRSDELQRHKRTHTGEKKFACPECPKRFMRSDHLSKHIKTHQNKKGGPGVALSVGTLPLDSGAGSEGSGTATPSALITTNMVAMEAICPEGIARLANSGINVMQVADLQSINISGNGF
Paired box protein Pax-6 (Homo sapiens), sequence (P26367 whole entry, looked up): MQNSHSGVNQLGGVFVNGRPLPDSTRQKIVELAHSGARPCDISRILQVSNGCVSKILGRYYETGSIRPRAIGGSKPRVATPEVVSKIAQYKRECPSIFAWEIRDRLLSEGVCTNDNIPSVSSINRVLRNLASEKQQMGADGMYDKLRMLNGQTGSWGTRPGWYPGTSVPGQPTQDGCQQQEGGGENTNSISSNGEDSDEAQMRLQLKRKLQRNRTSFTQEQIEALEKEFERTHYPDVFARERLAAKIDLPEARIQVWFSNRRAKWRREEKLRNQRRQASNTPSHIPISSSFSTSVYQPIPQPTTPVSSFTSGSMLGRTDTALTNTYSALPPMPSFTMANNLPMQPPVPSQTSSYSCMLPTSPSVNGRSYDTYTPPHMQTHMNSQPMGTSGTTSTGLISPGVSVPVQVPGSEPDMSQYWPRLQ
Signal transducer and activator of transcription 3 (Homo sapiens), sequence (P40763 whole entry, looked up): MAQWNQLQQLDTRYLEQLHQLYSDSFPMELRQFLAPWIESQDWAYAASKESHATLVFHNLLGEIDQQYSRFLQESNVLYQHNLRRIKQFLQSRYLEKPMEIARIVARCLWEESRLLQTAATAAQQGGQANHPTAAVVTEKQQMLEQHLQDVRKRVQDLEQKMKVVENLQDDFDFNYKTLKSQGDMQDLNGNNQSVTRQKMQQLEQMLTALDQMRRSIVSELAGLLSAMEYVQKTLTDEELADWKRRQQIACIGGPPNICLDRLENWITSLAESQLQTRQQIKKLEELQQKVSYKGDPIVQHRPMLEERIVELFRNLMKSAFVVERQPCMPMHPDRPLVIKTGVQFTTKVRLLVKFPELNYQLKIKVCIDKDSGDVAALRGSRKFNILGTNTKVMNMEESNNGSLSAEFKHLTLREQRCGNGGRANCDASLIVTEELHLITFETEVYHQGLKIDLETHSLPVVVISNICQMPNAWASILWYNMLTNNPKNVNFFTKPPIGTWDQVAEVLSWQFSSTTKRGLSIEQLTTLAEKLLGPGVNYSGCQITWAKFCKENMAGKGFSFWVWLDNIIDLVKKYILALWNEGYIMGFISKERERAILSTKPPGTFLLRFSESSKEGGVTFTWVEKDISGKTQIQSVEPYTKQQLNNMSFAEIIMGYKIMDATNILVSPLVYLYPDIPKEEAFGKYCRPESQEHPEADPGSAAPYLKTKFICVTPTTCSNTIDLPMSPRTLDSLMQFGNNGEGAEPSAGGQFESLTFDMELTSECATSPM
Estrogen-related receptor gamma (Homo sapiens), sequence (P62508 whole entry, looked up, the tested form may be a part): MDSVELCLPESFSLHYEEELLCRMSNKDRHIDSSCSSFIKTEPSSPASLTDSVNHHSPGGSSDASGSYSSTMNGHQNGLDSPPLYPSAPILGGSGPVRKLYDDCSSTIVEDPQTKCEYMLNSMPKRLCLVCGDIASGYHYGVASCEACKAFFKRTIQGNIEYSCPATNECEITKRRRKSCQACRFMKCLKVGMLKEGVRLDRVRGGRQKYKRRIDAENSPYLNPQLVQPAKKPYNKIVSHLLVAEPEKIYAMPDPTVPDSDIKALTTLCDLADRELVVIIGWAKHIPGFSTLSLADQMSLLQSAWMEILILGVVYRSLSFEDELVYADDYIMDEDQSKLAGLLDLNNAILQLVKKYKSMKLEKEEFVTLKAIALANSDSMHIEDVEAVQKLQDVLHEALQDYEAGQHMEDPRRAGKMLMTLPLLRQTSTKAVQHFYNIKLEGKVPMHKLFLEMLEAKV
Steroid hormone receptor ERR1 (Homo sapiens), sequence (P11474 whole entry, looked up, the tested form may be a part): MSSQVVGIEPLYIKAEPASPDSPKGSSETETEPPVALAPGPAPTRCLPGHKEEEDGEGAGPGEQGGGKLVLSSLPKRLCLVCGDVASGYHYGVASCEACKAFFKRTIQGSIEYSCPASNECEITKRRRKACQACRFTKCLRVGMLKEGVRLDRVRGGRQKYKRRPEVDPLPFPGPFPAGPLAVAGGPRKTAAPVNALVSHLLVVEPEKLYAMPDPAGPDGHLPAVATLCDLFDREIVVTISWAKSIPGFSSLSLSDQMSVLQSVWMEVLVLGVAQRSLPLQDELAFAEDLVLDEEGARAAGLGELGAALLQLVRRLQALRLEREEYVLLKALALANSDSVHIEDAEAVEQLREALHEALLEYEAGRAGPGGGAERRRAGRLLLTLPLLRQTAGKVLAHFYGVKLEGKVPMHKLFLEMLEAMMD

CC(=O)CC(=O)Nc1ccc(C)cc1C
inactive: [1] | [2] | [3] | [4] | [5] | [6] | [7] | [8] | [9] | [10] | [11] | [12] | [13] | [14] | [15]

CC1C2CC(CC2C2CCCC(O)C2)C1(C)C (stereo not given)
active: [2] 3.04 µM
inactive: [1] | [3] | [4] | [5] | [6] | [7] | [8] | [9] | [10] | [11] | [12] | [16] | [13] | [15]

O=C(O)CNc1ccccc1
inactive: [1] | [3] | [4] | [5] | [6] | [7] | [8] | [9] | [11] | [12] | [16] | [17] | [18] | [13] | [19]
active: [2] 19.2 µM

COC(=O)c1ccc(C)cc1C1=NC(C)(C(C)C)C(=O)N1 (stereo not given) (tested in a mixture with another compound)
active: [2] 15.2 µM | [16] 26.8 µM
inactive: [1] | [3] | [4] | [5] | [6] | [7] | [8] | [9] | [10] | [11] | [12] | [13] | [14] | [19]

CCCCCCCC(=O)OCC(O)CO (stereo not given)
inactive: [1] | [2] | [3] | [4] | [5] | [6] | [7] | [8] | [9] | [10] | [11] | [12] | [17] | [18] | [13] | [14]

C=Cc1ccc(C)cc1
inactive: [1] | [3] | [4] | [5] | [6] | [7] | [8] | [9] | [11] | [12] | [16] | [17] | [13] | [14] | [15]
active: [2] 36.9 µM

CC1=C(Br)C(=O)C(Br)=C/C1=C(/c1ccccc1S(=O)(=O)O)c1cc(Br)c(O)c(Br)c1C
active: [2] 26.2 µM | [16] 40.8 µM
inactive: [1] | [3] | [4] | [5] | [6] | [7] | [8] | [9] | [10] | [11] | [12] | [13] | [14] | [15]

CC1(C)O[C@@H]2C[C@H]3[C@@H]4CCC5=CC(=O)C=C[C@]5(C)[C@@]4(F)[C@@H](O)C[C@]3(C)[C@]2(C(=O)CO)O1
inactive: [1] | [3] | [4] | [5] | [6] | [7] | [8] | [9] | [10] | [11] | [12] | [16] | [13] | [14]
active: [2] 13.8 µM

CCCCCc1ccco1
inactive: [3] | [4] | [5] | [6] | [7] | [8] | [9] | [11] | [12] | [16] | [17] | [13] | [14]
active: [1] 111 µM | [2] 4.15 µM

From PubChem BioAssay (EPA / NIEHS)
